In assay [1] the target is Calcium and integrin-binding protein 1 (Homo sapiens) (UniProt Q99828). The assay is described as follows: Primary qHTS for Identification of Calcium Integrin Binding Protein 1 (CIB1) Competitor (AID 1508620).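 Also: GST tagged CIB1 binding a fluorescein labelled alphaIIb integrin peptide tracer; top concentration of the series differs between compounds.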 The method in brief:
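CIB1-GST (1 uM final) and compound incubated 15 min at room temperature before adding FITC-alphaIIb peptide tracer (100 nM final). Competition for binding read by fluorescence polarization (ex 480, em 540) after another 15 min at room temperature.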

Assay [2] is described as follows: Primary qHTS for inhibitors of nuclear receptor binding SET domain protein 2 (NSD2) in an isogenic RCH-ACV NSD2 p.E1099K mutant (9B) (AID 1645876). Also: nearly all actives have a fitted effect of over 70% in size. Also: potency is read from the fitted curve at half-maximal effect.

Records with an inconclusive call do not appear. Unmarked numbers belong to inactive results. Calls of active or inactive are those of the source. Calls follow the shape of the dose curve; as a rule, active = well fitted inhibition curve with a large enough effect; inconclusive = small, poorly fitted or top-dose-only effect; inactive = flat fitted curve, though single readings scatter.
% is scaled to controls: 0 for no effect and ±100 for the full control effect.

Chain of Calcium and integrin-binding protein 1 (Homo sapiens) (Q99828 whole entry, looked up): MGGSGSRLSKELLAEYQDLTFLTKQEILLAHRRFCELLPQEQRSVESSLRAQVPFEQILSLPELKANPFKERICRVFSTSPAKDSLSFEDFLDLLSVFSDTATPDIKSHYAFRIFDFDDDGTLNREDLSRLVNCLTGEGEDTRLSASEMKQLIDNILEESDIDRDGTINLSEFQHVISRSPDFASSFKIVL

Consider `CC1(C)CC[C@]2(C(=O)O[C@@H]3O[C@H](CO)[C@@H](O)[C@H](O)[C@H]3O)CC[C@]3(C)C(=CCC4[C@@]5(C)CC[C@H](O[C@@H]6O[C@H](C(=O)O)[C@@H](O)[C@H](O)[C@H]6O)[C@@](C)(CO)C5CC[C@]43C)C2C1` (some centres undefined), for which the Potency result in assay [1] is “inactive”. For the same compound, the activity change, negative = viability loss in assay [2] was 3.1% [at 9.23 µM].

For the compound `C=C(C)C1CCC2(C(=O)O[C@@H]3O[C@H](CO[C@@H]4O[C@H](CO)[C@@H](O)[C@H](O)[C@H]4O)[C@@H](O)[C@H](O[C@@H]4O[C@@H](C)[C@H](O)[C@@H](O)[C@H]4O)[C@H]3O)CCC3(C(=O)O)C(CCC4C5(C)CCC(O)C(C)(C)C5CCC43C)C12` (some centres undefined), in assay [1], the Potency result was “inactive”. Also, the outcome in assay [2] was “inactive [at 9.23 µM]”.

On to `C/C1=C\[C@H]2OC(=O)[C@@H](C)[C@@H]2CC/C(C(=O)O)=C/CC1`, for which the Potency entry in assay [1] and in assay [2] was “inactive” in each case.

For `CC(=O)OC1C(O)C2C(C)C3=CC(=O)OC3(O)CC2C2(C)CCCC(C)(CO)C12` (centres undefined), the Potency entry in assay [1] and in assay [2] was “inactive” throughout.

For the compound `OC/C=C/C=C/[C@H]1Cc2cc(O)cc(O)c2O1`, the Potency entry in assay [1] and in assay [2] was “inactive” each time.

Take `CC1(C)CC[C@]2(C(=O)O)CC[C@]3(C)C(=CCC4[C@@]5(C)CC[C@H](O[C@@H]6O[C@H](C(=O)O)[C@@H](O[C@@H]7OC[C@@H](O)[C@H](O)[C@H]7O)[C@H](O)[C@H]6O)C(C)(C)C5CC[C@]43C)C2C1O` (some centres undefined): the Potency entry in assay [1] and in assay [2] was “inactive” throughout.

As to `C/C=C(\C)C(=O)O[C@@H]1CC2[C@@H](CC=C3C[C@@H](O[C@H]4C[C@H](OC)[C@H](O[C@H]5C[C@H](OC)[C@H](O[C@@H]6O[C@H](C)[C@@H](O[C@H]7C[C@H](OC)[C@H](O[C@@H]8O[C@H](CO)[C@@H](O)[C@H](O)[C@H]8O)[C@@H](C)O7)[C@H](OC)[C@H]6O)[C@@H](C)O5)[C@@H](C)O4)CC[C@@]32C)[C@@]2(O)CC[C@H](C(C)=O)[C@@]12C` (some centres undefined), the activity change, negative = inhibition in assay [1] is 2.76% [at 12.4 µM]. Further, the activity change, negative = viability loss in assay [2] is -8.77% [at 9.23 µM].

In the case of `COc1c2c(c(C)c3c1C(=O)OC3)OC1(C)CC(O)C34OC(OC)(OC3(C)C)C(O)CC4(C)C1C2` (centres undefined), the Potency entry in assay [1] and in assay [2] was “inactive” in each case.

With `CC(C(O)/C=C/C(C)(C)O)C1CCC2(C)C3C(=O)C=C4C(CCC(O)C4(C)C)C3(C)CCC12C` (centres undefined), the Potency result in assay [1] and in assay [2] was “inactive” each time.

For `CC1(C)CC[C@]2(CO[C@@H]3O[C@H](CO)[C@@H](O)[C@H](O)[C@H]3O)[C@@H](O)C[C@]3(C)C(=CCC4[C@@]5(C)CC[C@H](O[C@@H]6O[C@H](CO[C@@H]7O[C@H](CO[C@@H]8OC[C@@H](O)[C@H](O)[C@H]8O)[C@@H](O)[C@H](O)[C@H]7O)[C@@H](O)[C@H](O)[C@H]6O)C(C)(C)C5CC[C@]43C)[C@@H]2C1` (some centres undefined), the Potency result in assay [1] is “inactive”. The activity change, negative = viability loss in assay [2] is -11.3% [at 9.23 µM].

In the case of `COC(=O)c1cc(OC)cc(OC)c1C(=O)c1c(OC)cc2c(c1O)C1CCCC(C)(O2)O1` (centres undefined), the Potency result in assay [1] and in assay [2] was “inactive” each time.

Turning to `COc1c2cc(c(O)c1OC)-c1cc(ccc1O)CCC(O)CCCC2` (centres undefined), the Potency result in assay [1] and in assay [2] was “inactive” each time.

As to `CC(O)(CC(=O)O)CC(=O)OCc1ccc(O[C@@H]2O[C@H](CO)[C@@H](O)[C@H](O)[C@H]2O)cc1` (some centres undefined), the Potency result in assay [1] and in assay [2] was “inactive” each time.

Take `C=CC(=O)N1CCN(C(=O)CNc2cc(I)c(Cl)cc2O)CC1`: the Potency result in assay [1] is “inactive”. For the same compound, the Potency in assay [2] was 5.15 µM (active).

Consider `CC1C(OC(=O)c2ccccc2)C(O)C2C(C(=O)O)=COC(OC3OC(CO)C(O)C(O)C3O)C12` (centres undefined), for which the Potency result in assay [1] and in assay [2] was “inactive” in each case.

`CC/C=C\C/C=C\C/C=C\CCCCCCCC(=O)OCC(O)COC1OC(CO)C(O)C(O)C1O` (centres undefined): the Potency result in assay [1] and in assay [2] was “inactive” in each case.

For the compound `CC1CCC23COC(=O)C2=CC(O)CC3C1(C)CCC1=CC(O)OC1=O` (centres undefined), the Potency entry in assay [1] and in assay [2] was “inactive” each time.

As to `C[C@@H]1[C@H]2[C@H](O[C@@H]3O[C@H](CO)[C@@H](O)[C@H](O)[C@H]3O)OC=C(C(=O)O)[C@H]2C[C@@H]1O`, the Potency entry in assay [1] and in assay [2] was “inactive” in each case.

Take `O=C1Nc2ccccc2C(O)(c2ccccc2)C1O` (centres undefined): the Potency result in assay [1] and in assay [2] was “inactive” throughout.

`CC(C)=CCC[C@](C)(O)[C@H]1CC[C@]2(C)[C@@H]1[C@H](O)CC1[C@@]3(C)CC[C@H](O)C(C)(C)C3[C@@H](O[C@@H]3O[C@H](CO)[C@@H](O)[C@H](O)[C@H]3O[C@@H]3OC[C@@H](O)[C@H](O)[C@H]3O)C[C@]12C` (some centres undefined): the Potency result in assay [1] and in assay [2] was “inactive” throughout.

Turning to `OCc1ccc(O[C@@H]2O[C@H](CO)[C@@H](O)[C@H](O)[C@H]2O)cc1`, the Potency entry in assay [1] and in assay [2] was “inactive” in each case.

On to `CC(O)/C=C/C1(O)C2(C)COC1(C)CC(O)C2` (centres undefined), for which the Potency entry in assay [1] and in assay [2] was “inactive” each time.

Source of the values: PubChem BioAssay (NCATS).
